Hit rate of the full screen: of about 360,000 compounds, about 5,000 (1.4%) were called active. The sample holds actives, similar compounds and a random draw of the others, so the mix is not that of the screen. Values without a mark were called inactive.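 How the source made its calls: active means inhibition of 50% or more, scaled per plate between neutral and stimulator controls; inactive means the rest.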
Assay: mitochondrial permeability transition pore inhibitors, primary screen, biochemical, isolated mouse mitochondria, absorbance (AID 602449);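 further: 0% = DMSO wells given calcium and 100% = 1 mM EGTA wells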
Conditions: Ca2+ swelling absorbance, 30 min, at 10 µM, hits give high values

SMILES | inhibition
COc1cc(OC)cc(C(=O)NC(=S)N2CCN(c3ccc(C(F)(F)F)cc3[N+](=O)[O-])CC2)c1 | 0.6%
Cc1cc(N2CCCC2)ccc1NC(=O)COc1ccc(Cl)cc1 | -0.2%
CC1(C(=O)O)CCC(C(=O)Nc2ccc(Cl)c(Cl)c2)C1(C)C (configuration not stated) | 3.1%
O=C1CC(c2ccccc2)=NN1c1ccc([N+](=O)[O-])cc1 | 91.3% (active)
CCC(C)(C)NC(=O)CN(C(=O)C(=O)Nc1ccc2c(c1)OCCO2)C(C)(C)CC | -1%
COc1ccc(CN(Cc2ccco2)S(=O)(=O)c2ccc(S(=O)(=O)N3CCCC3)cc2)cc1 | 11.4%
Cc1nc(CNS(=O)(=O)c2ccc(Oc3ccccc3)cc2)cs1 | 88.7% (active)
COc1cccc(NC(=O)C(Sc2nnnn2C)c2ccccc2)c1 (configuration not stated) | -1.4%
O=C(NCCc1ccc2c(c1)OCCO2)c1cc2ccccc2o1 | 74.2% (active)
CC(C)CC(=O)N/C(N)=N/c1nc2ccccc2s1 | 81.8% (active)
O=C(c1ccc(N2CCOCC2)c([N+](=O)[O-])c1)N1CCN(c2ccccc2F)CC1 | 0%
Cc1ccc(C(=O)Nc2ccn(C)n2)cc1 | 1.3%
CCOC(=O)c1cc(=O)c2ccc(OCc3ccccc3)cc2o1 | 0.1%
O=C(Oc1ccccc1Cl)c1ccc(N2CCOCC2)c([N+](=O)[O-])c1 | 9.1%
CN(Cc1cnccn1)C(=O)c1cc(COc2cccc(C(F)(F)F)c2)on1 | 0%
COCCNC(=O)Nc1ccc2nc(-c3ccco3)c(-c3ccco3)nc2c1 | 0.5%
S=C(Nc1cccc(Cl)c1)Nc1ccc2c(c1)OCCO2 | 53.6% (active)
FC(F)Oc1ccc(NC(=S)NCc2ccco2)cc1Cl | 86.1% (active)
COCCSc1nnc(NC(=O)c2cc(OC)c(OC)cc2[N+](=O)[O-])s1 | -2.4%
FC(F)(F)COc1nc(N2CCCCC2)nc(N2CCNCC2)n1 | 78.3% (active)
CCCCN(C(=O)/C=C/c1ccco1)c1c(N)n(CC(C)C)c(=O)[nH]c1=O | 0%
COc1ccc(NC(=O)Nc2ccc3nsnc3c2)cc1 | 87.9% (active)
O=C1CS(=O)CN1c1ccc(Oc2ccccc2)cc1 (configuration not stated) | 1.6%
COc1ccccc1N(CC(=O)Nc1ccc(C(F)(F)F)cc1)S(C)(=O)=O | -0.2%

SMILES | inhibition
O=C(Nc1cc(S(=O)(=O)N2CCOCC2)ccc1Cl)c1cc(=O)c2ccccc2o1 | -1.5%
O=S(=O)([N-]c1nc2ccccc2nc1-[n+]1ccc(Cc2ccccc2)cc1)c1ccc(Br)s1 | 5%
O=S(=O)(Cc1cc(Cl)nc(-c2cccnc2)n1)c1ccccc1 | 0.8%
O=C(CC(O)(C(F)(F)F)C(F)(F)F)Nc1ccc(Cl)c(Cl)c1 | 84.6% (active)
CN(C)CCN=c1cc(-c2ccccc2)oc2ccc(Cl)cc12 | 3%
O=C(CN1CCN(C(=O)c2ccco2)CC1)Nc1ccc(Cl)c(C(F)(F)F)c1 | -0.1%
CCCCOC(=O)CCCc1ccc([N+](=O)[O-])cc1[N+](=O)[O-] | 1.5%
COc1ccc(-n2c(C)cc(C(=O)COC(=O)c3cc(OC)c(OC)cc3NC(=O)c3cccs3)c2C)cc1 | 3.8%
O=C(CN1C(=O)NC2(CCCCCCC2)C1=O)NCc1ccc(F)cc1 | -0.5%
CCNS(=O)(=O)c1ccc(NC(=O)c2cncc(Br)c2)cc1 | -1.5%
Cc1nc2c(OCc3ccc(Cl)cc3)cccn2c1N(C)Cc1cccs1 | 79.6% (active)
CCc1nc2c(OCc3ccc(C(F)(F)F)cc3)cccn2c1N(C)C(=O)CC(C)C | 0.1%
CCN1CCC(O)(/C=C/c2ccc(C)cc2)C(C(=O)/C=C/c2ccc(C)cc2)C1 (configuration not stated) | 58.4% (active)
COc1ccc(Cl)cc1NC(=O)COC(=O)C(CC(C)C)N1C(=O)C2CC=CCC2C1=O (configuration not stated) | 1.6%
COCCN(C(=O)CCC(=O)Nc1nccs1)C(C(=O)NC(C)(C)C)c1ccc(Cl)cc1 (configuration not stated) | 0.1%
Cc1cc(C)cc(NC(=O)COC(=O)c2cc(C)oc2C)c1 | 0.5%
CCSc1nsc(NC(=O)Nc2cccc(C(C)=O)c2)n1 | 87.2% (active)
CCC(c1nnc(SCC(=O)NNC(=O)c2ccccc2)n1Cc1ccccc1)N(C)C (configuration not stated) | 1.2%
COc1ccccc1C(=O)NC(=S)Nc1ccccc1N1CCCCC1 | 1.3%
Cc1nnc(SCC(=O)N(C(C)C)C(C)C)nc1C | -1.3%
Cc1ccc2c(c1)C1CN(C)CCC1N2C(=O)c1ccccc1NS(=O)(=O)c1ccc(F)cc1C (configuration not stated) | -0.2%
Cn1c(Cc2cccc3ccccc23)nnc1SCC(=O)N1CCN(c2cccc(Cl)c2)CC1 | -0.5%
Fc1cc(Br)ccc1NC(=S)Nc1cccnc1 | 12.7%
O=[N+]([O-])c1ccc(NS(=O)(=O)c2ccccc2)c(Cl)c1 | 86.7% (active)

SMILES | inhibition
Cc1c2cnn(CC(=O)NCCCN3CC(C)CC(C)C3)c(=O)c2c(C)n1Cc1ccc(Cl)cc1 (configuration not stated) | -0.1%
Cc1ccc(NC(=O)c2sccc2C)cc1[N+](=O)[O-] | -8.8%
Cn1c2c(c(=O)n(C)c1=O)C(c1cccc(F)c1)C(C#N)=C(N)O2 (configuration not stated) | 1.8%
Cc1ccccc1C(=O)NC(=S)NC1CC1 | 1.7%
Cc1nc(N2CCC(C)CC2)c2c(C)c(C(=O)Nc3cc(F)ccc3C)sc2n1 | 13.5%
O=C(Nc1ccc2c(c1)OCCO2)c1ccc(Cl)c(S(=O)(=O)N2CCCCC2)c1 | 9%
CC(=O)N1CCC(N(C(=O)Nc2ccc(Cl)cc2)C(C)C)CC1 | 2.8%
COCCCn1c(=O)/c(=C/c2ccccc2OC(C)C)s/c1=C(\C#N)C(=O)Nc1ccc(C(=O)O)cc1 | 0.6%
Cc1cccc(NS(=O)(=O)c2ccc([N+](=O)[O-])cc2)n1 | 0.2%
CCCc1cc(=O)[nH]c(SCC(=O)Nc2sc3c(c2C#N)CCCC3)n1 | 4%
O=C(CCCC(=O)N1CCN(c2cccc(Cl)c2)CC1)c1ccccc1 | -0.6%
CC1CCCC(C)N1C(=O)COC(=O)c1ccccc1C(=O)c1ccccc1 (configuration not stated) | -1.2%
CN(C)C(=O)c1cc(Br)ccc1Cl | 1.1%
CCOC(=O)c1nnn2c3ccccc3c(=O)n(C)c12 | 1.2%
CCOC(=O)N1CCN(C(=O)C2CCN(S(=O)(=O)c3cc(Cl)ccc3OCC)CC2)CC1 | -0.2%
COc1ccc(/C=C/c2nnc(NC(=O)C(C)C)s2)cc1 | 2.7%
COC(=O)c1nc(NC(=O)c2ccc(F)cc2)n[nH]1 | 11.4%
CC(=O)c1c(C)[nH]c(C(=O)OCC(=O)Nc2sc3c(c2C#N)CCCC3)c1C | 98.8% (active)
CCc1nn(CC(=O)N2CCN(CC)CC2)c(=O)c2cccn12 | -0.4%
O=C(Nc1ccc(N2C(=O)c3cccc4cccc(c34)C2=O)cc1)c1ccc(N2CCCCC2)c([N+](=O)[O-])c1 | 1.1%
COc1nc(NC2CCCCC2)nc(N2CCCCCC2)n1 | 20.8%
O=C(OCc1nc2ccccc2[nH]1)C1CCCCC1 | -0.1%
CCOC(=O)CNC(=O)CSc1ncccc1-c1nc2ccccc2[nH]1 | 0%
CCOc1ccc(OCC(=O)Nc2c3c(nn2C(C)(C)C)CS(=O)(=O)C3)cc1 | 1.2%

— PubChem BioAssay AID602449 (Sanford-Burnham Center for Chemical Genomics, 2012)
